Laboratory results reported in PubChem BioAssay AID588689 (Southern Research Specialized Biocontainment Screening …, 2011).
Screen size: about 340,000 compounds; about 1,000 (0.29%) were called active. Cut-off read from the data, not from the text of the source: inconclusive = inhibition above about 29% without an active follow-up result; inactive = below that. A selection follows. Potency and affinity values are given separately.

Molecular target: Genome polyprotein (Dengue virus type 2 (strain 16681-PDK53)) (UniProt P29991)
Assay: Dengue-2 NS5 methyltransferase inhibitors, primary screen, biochemical, confirmation dose response (AID 588689)
Settings: Dengue-2 NS5 methyltransferase capping enzyme assay, at 25 µM, stronger effect = higher value
[1] = measured here: pilot screen replicate inhibition

Compound	inhibition	inhibition [1] [%]
CCOC(=O)CN(C(=O)CNC(=O)c1ccco1)C(C(=O)NC1CCCC1)c1ccccc1OCC (stereo unspecified)	-1.62% (inactive)	–
NS(=O)(=O)c1ccc(CCNC(=O)CCNS(=O)(=O)c2ccccc2C(F)(F)F)cc1	0% (inactive)	–
C/C(=N\NS(=O)(=O)c1ccccc1)c1cccc(NC(=O)c2cccc(Cl)c2)c1	-5.93% (inactive)	–
COc1cccc(NC(=O)CN(C)C(=O)CN2C(=O)c3ccc([N+](=O)[O-])cc3C2=O)c1	-7.27% (inactive)	–
CS(=O)(=O)c1ccc(C(=O)OCC(=O)c2ccc(Cl)s2)cc1	4.34% (inactive)	–
CCCCCNC(=O)C1CCC(Cn2c(=S)[nH]c3ccccc3c2=O)CC1 (stereo unspecified)	-0.74% (inactive)	–
O=C(O)c1ccccc1Nc1ccccc1C(=O)O	4.09% (inactive)	–
COc1cccc(Nc2ccccc2C(=O)O)c1	-2.96% (inactive)	–
COc1ccccc1/C(C)=N/NC(=O)c1nnn(-c2nonc2N)c1C(C)C	-2.62% (inactive)	–
CC(=O)N1CCc2c(sc(NC(=O)c3cccc(N4C(=O)CCC4=O)c3)c2C(N)=O)C1	-10.4% (inactive)	–
O=Cc1ccc(C(=O)O)cc1	-0.73% (inactive)	–
Cc1cccc(N2C(=O)/C(=C\c3ccc(C(=O)O)cc3)c3ccccc3C2=O)c1	25% (inactive)	–
Cn1nc(-c2ccc(Cl)cc2)cc1NC(=O)Nc1ccccc1	-6.13% (inactive)	–
COc1ccc(CN(C)C(=O)Cn2cnc3c(OCc4ccccc4)ncnc32)cc1OC	3.64% (inactive)	2.12
O=C1c2cccc3cccc(c23)C(=O)N1CCN1CCN(CC(O)COc2ccccc2)CC1 (stereo unspecified)	1.28% (inactive)	–
COc1ccc(C)cc1NC(=O)CN1CCN(c2ccccn2)CC1	-3.92% (inactive)	–
Cn1c(=O)c2[nH]c(-c3ccccc3Cl)c(O)c2n(C)c1=O	-9.85% (inactive)	–
CC(=O)Nn1cc2c(c1-c1ccccc1)c(=O)n(C)c(=O)n2C	-11.6% (inactive)	-4.71
CSc1nc(C=Nc2ccccc2Cl)c(O)n1Cc1cccc(Cl)c1	-15.4% (inactive)	–

Compound	inhibition	inhibition [1] [%]
CCc1nnc(SCC(=O)Nc2ccc3c(c2)OCO3)n1CC	2.59% (inactive)	–
COc1cc(/C=C/c2ccc3cccc(O)c3n2)c(Br)cc1O	-37.2% (inactive)	–
COc1cc(C=C2C(=O)c3ccccc3C2=O)ccc1O	25.4% (inactive)	–
CCCCN1C(=O)NC(NS(=O)(=O)c2ccc(N)cc2)(C(F)(F)F)C1=O (stereo unspecified)	1.6% (inactive)	–
CC#CCN1C=C(C(=O)OCC)C(C)N(Cc2ccc(Br)cc2)S1(=O)=O (stereo unspecified)	3.64% (inactive)	-3.33
CCCCOc1ccc(N2C(=O)CC(N(O)c3ccccc3)C2=O)cc1 (stereo unspecified)	-3.24% (inactive)	–
CCN(CC)C1CC(=O)N(c2ccc(Br)cc2)C1=O (stereo unspecified)	-14.3% (inactive)	–
COc1ccccc1N1C(=O)CC(N(O)c2ccccc2)C1=O (stereo unspecified)	-4.6% (inactive)	–
COc1ccccc1N1CCN(C2CC(=O)N(c3ccc(F)cc3)C2=O)CC1 (stereo unspecified)	10.3% (inactive)	–
CC(=O)c1ccc(C(=O)N(C)C2CCCN(Cc3ccccc3F)C2)s1 (stereo unspecified)	-12.1% (inactive)	–
Cc1ccc(S(=O)(=O)Nc2ccccc2C(=O)Nc2nc(-c3ccc(F)cc3)cs2)cc1	0.64% (inactive)	–
Cc1ccc(S(=O)(=O)Nc2nc(-c3ccccc3)cs2)cc1	23% (inactive)	–
O=S(=O)(Nc1nc(-c2ccccc2)cs1)c1cccc(C(F)(F)F)c1	19.9% (inactive)	–
COc1ccc(-c2csc(NS(=O)(=O)c3ccc([N+](=O)[O-])cc3)n2)cc1	19.5% (inactive)	–
COc1ccc(S(=O)(=O)N2CCCC2C(=O)NCc2cccs2)cc1 (stereo unspecified)	-17.2% (inactive)	–
CCOc1ccc(S(=O)(=O)N2CCCCC2)c2ccccc12	-5.6% (inactive)	–
CCc1cccc(C)c1NC(=O)CSc1nc2ccccc2n1CC(=O)N(C)C	-2.07% (inactive)	–
O=C(O)COc1ccccc1/C=N/Nc1ccc(S(=O)(=O)N2CCOCC2)cc1[N+](=O)[O-]	6.86% (inactive)	–
COc1ccccc1NS(=O)(=O)c1cccc(C(=O)N/N=C/c2ccccc2OCC(=O)O)c1	-8.38% (inactive)	–

Compound	inhibition	inhibition [1] [%]
COc1ccc(NS(=O)(=O)c2cc([N+](=O)[O-])ccc2NN=Cc2ccccc2OCC(=O)O)cc1	-8.26% (inactive)	–
Cc1ccc(NS(=O)(=O)c2ccc(N/N=C/c3ccncc3)c([N+](=O)[O-])c2)c(C)c1	2.21% (inactive)	–
O=C(O)COc1ccccc1/C=N/NC(=O)c1cc(-c2ccccc2)nc2ccccc12	7.47% (inactive)	–
O=C(O)COc1ccccc1C=NNc1ccc([N+](=O)[O-])cc1S(=O)(=O)Nc1ccc(Cl)cc1	35% (inactive)	–
O=C(O)COc1ccccc1/C=N/NC(=O)c1cc(-c2ccc(F)cc2)nc2ccccc12	1.48% (inactive)	–
CCN(CC)S(=O)(=O)c1ccc(N/N=C/c2ccccc2OCC(=O)O)c([N+](=O)[O-])c1	13.7% (inactive)	–
CNC(=O)N(O)C1N(/N=C/c2ccc(C)cc2)C(=S)SC1(C)C (stereo unspecified)	-3.93% (inactive)	–
O=C(CCOc1ccccc1)NNC(=O)c1ccccc1	-4.63% (inactive)	–
Cc1ccc(C)c(C(=O)CCC(=O)Nc2cccnc2)c1	-3.23% (inactive)	–
CC1=C(C#N)C(=O)NC1(C)O (stereo unspecified)	5.14% (inactive)	–
COc1ccc(N(CC(=O)N2CCN(Cc3ccccc3)CC2)S(=O)(=O)c2ccccc2)cc1	-5.2% (inactive)	–
O=C(c1cccs1)N(Cc1ccco1)C1CCS(=O)(=O)C1 (stereo unspecified)	-4.01% (inactive)	–
O=C(Nc1ccccc1)c1ccccc1NC(=O)[C@H]1CCCC[C@H]1C(=O)O	-3.92% (inactive)	-1.53
CCC(C)Sc1cc(-c2nc3ccc(Cl)cn3c2NC2CCCCC2)ccc1OC (stereo unspecified)	-12.6% (inactive)	–
Cc1cc(OC(C)C(=O)NC2CCN(Cc3ccccc3)CC2)c2c(C)cc(=O)oc2c1 (stereo unspecified)	-2.72% (inactive)	–
CCCCOC(=O)C1=C(C)NC(=O)NC1c1ccc(OC)cc1 (stereo unspecified)	-0.39% (inactive)	–
Cn1cc(C(=O)Nc2ccc(F)c(F)c2)cn1	0% (inactive)	–
COCC(=O)Nc1ccc(N2CCCC2)c(S(=O)(=O)Nc2ccccc2OC)c1	-9.92% (inactive)	–
COc1ccc(N(CC(=O)NCCc2ccc(Cl)cc2)S(=O)(=O)c2c(C)[nH]c(=O)[nH]c2=O)cc1	-3.87% (inactive)	–
